# Experimental data from PubChem BioAssay (NCATS).
# Results filed as inconclusive are left out. A call without a number means that no potency is given here. The source made the active and inactive calls. The call rests on the fitted dose curve; in most records, active means well fitted curve in the direction sought with a large enough effect; inconclusive means small, poorly fitted or top-dose-only effect, or another doubt; inactive means no such curve, though single readings can be large; an effect the other way counts as inactive or inconclusive.
# Columns and labels:
# [1] = biological target: Nuclear receptor subfamily 1 group I member 3 (Homo sapiens) (UniProt Q14994); assay: Primary qHTS for agonist of constitutive androstane receptor (CAR) against the NCATS DSHEA and TCM libraries (AID 1794839);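 further: HepG2 cells expressing human CAR with a CYP2B6 reporter plus PK11195 antagonist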
# Procedure, shortened: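 HepG2-CYP2B6-hCAR cells (2,500/well) were attached for 5 h, then treated for 24 h at 37 °C with compounds plus 0.75 µM PK11195. Luciferase luminescence (ONE-Glo) was read, with CellTiter-Fluor viability (Ex/Em 405/540 nm).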
# [2] = HepG2 viability counterscreen (readout 2: ATP content) against the NCATS DSHEA and TCM libraries (AID 1794840);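 further: HepG2 cells exposed to substances for about 24 h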
# Procedure, shortened: (§1)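 HepG2 cells (1,000 cells/well) attached ~4 h, then treated ~24 h at 37C with substances. Protease activity read by GF-AFC (25 uM final, 30 min, Ex/Em 380/510 nm); ATP content then by CellTiter-Glo luminescence.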
# [3] = HepG2 viability counterscreen (readout 1: protease activity) against the NCATS DSHEA and TCM libraries (AID 1794841);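 further: cells exposed to compounds for about 24 h before the protease read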
# Procedure, shortened: as §1
# [4] = biological target: Glutathione peroxidase 1 (Homo sapiens) (UniProt P07203); assay: Primary qHTS Assay for Inhibitors of Recombinant Selenoprotein Glutathione Peroxidase 1 (GPX1) (AID 1845191); further: nearly all actives have a fitted effect of over 65% in size; further: potency means the concentration at half of the fitted maximal effect
# Procedure, shortened: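 GPX1 10 nM, GR 100 nM, GSH 1 mM, NADPH 0.5 mM, CHP 0.5 mM (final). 30-min cpd preincubation, RT. Ex340/Em450 read t=0, t=15 min.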
# [5] = biological target: Phospholipid hydroperoxide glutathione peroxidase GPX4 (Homo sapiens) (UniProt P36969); assay: Primary qHTS Assay for Inhibitors of Recombinant Selenoprotein Glutathione Peroxidase 4 (GPX4) (AID 1845192); further: nearly all actives have a fitted effect of over 65% in size
# Procedure, shortened: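 qHTS, GR-coupled: GPX4 200 nM + cpd 30 min RT → GSH 1 mM, NADPH 0.5 mM, GR 100 nM → CHP 0.5 mM start; fluor 340/450 at t0 and t15 min; no-enzyme wells as control.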
# [6] = biological target: Cytochrome P450 3A4 (Homo sapiens) (UniProt P08684); assay: qHTS for inhibitors of CYP3A4 against the NCATS DSHEA and TCM libraries (AID 1919971);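 further: inhibition lowers luminescence from luciferin made by CYP3A4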
# Procedure, shortened: (§2)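 Substances were tested against enzyme with a pro-luciferin substrate; minus-enzyme wells served as background. After NADPH-initiated oxidation (30-45 min, RT), light was generated with P450-Glo reagent.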
# [7] = biological target: Cytochrome P450 2D6 (Homo sapiens) (UniProt P10635); assay: qHTS for inhibitors of CYP2D6 against the NCATS DSHEA and TCM libraries (AID 1919972)
# Procedure, shortened: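 qHTS, concentration–response format with most substances from 19.5 nM. CYP2D6 + pro-luciferin substrate, 15 min with compound, then 1x NADPH regen, 30–45 min RT dark. Glo detection 30 min, luminescence. Quinidine control.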
# [8] = biological target: Cytochrome P450 2C9 (Homo sapiens) (UniProt P11712); assay: qHTS for inhibitors of CYP2C9 against the NCATS DSHEA and TCM libraries (AID 1919973); further: potency means the concentration at half of the fitted maximal effect
# Procedure, shortened: as §2
# [9] = biological target: Cytochrome P450 2C19 (Homo sapiens) (UniProt P33261); assay: qHTS for inhibitors of CYP2C19 against the NCATS DSHEA and TCM libraries (AID 1919974);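 further: luminescence from luciferin released by CYP2C19 oxidation of a pro-luciferin substrate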; further: potency means the concentration at half of the fitted maximal effect
# Procedure, shortened: as §2
# [10] = KB-3-1 P-gp reporter qHTS against the NCATS DSHEA and TCM libraries (AID 1919975)
# Procedure, shortened: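 Parental KB-3-1 human cervical adenocarcinoma cells (500 cells/well, DMEM + 10% FBS) were treated with substances for ~72 h at 37C; viability was read by CellTiter-Glo luminescence.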
# [11] = biological target: Cytochrome P450 1A2 (Homo sapiens) (UniProt P05177); assay: qHTS for inhibitors of CYPIA2 against the NCATS DSHEA and TCM libraries (AID 1919976); further: potency means the concentration at half of the fitted maximal effect
# Procedure, shortened: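 Luminescence read-out: pro-luciferin converted to D-luciferin by CYP1A2, detected with P450-Glo reagent after 30 min RT. Enzyme plus substrate got compounds for 15 min RT; NADPH regeneration solution (final 1x) started a 30-45 min reaction, light-protected.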
# [12] = qHTS Counterscreen for compound interference against the NCATS DSHEA and TCM libraries (AID 1919978); settings: firefly luciferase detection reagent interference, luminescence
# Procedure, shortened: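 D-luciferin (1 uM final) or 100 mM potassium phosphate buffer alone was preincubated 15 min at RT with compounds (19.5 nM to 39.8 uM final). Luciferin detection reagent was then added and luminescence read after 30 min at RT.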
# [13] = Dual reporter qHTS for agonist of Pregnane X Receptor (hPXR) against the NCATS DSHEA and TCM libraries: Fluorescence readout (AID 1920058)
# Procedure, shortened: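 Fluorescence read-out for cell viability: CellTiter-Fluor, 1 h at 37 °C, Ex/Em 405/540 nm. This followed ~24 h treatment of hPXR-Luc HepG2 cells with substances in agonist mode.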
# [14] = biological target: Nuclear receptor subfamily 1 group I member 2 (Homo sapiens) (UniProt O75469); assay: Dual reporter qHTS for agonist of Pregnane X Receptor (hPXR) against the NCATS DSHEA and TCM libraries: Luminescence readout (AID 1920059)
# Procedure, shortened: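 hPXR-LucHepG2 cells in phenol red-free DMEM with 5% charcoal-stripped FBS, 2000 cells/well, attached 5 h, then exposed 24 h at 37C to compounds; rifampicin as positive agonist control (2.8 nM–92 uM). Luciferase luminescence read.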
# [15] = biological target: Metallo-beta-lactamase type 2 (Klebsiella pneumoniae) (UniProt C7C422); assay: qHTS to identify inhibitors of the New Delhi Metallo-beta-lactamase (NDM): assay validation screen against the NCATS LOPAC Collection (AID 1794843);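 further: nitrocefin turnover by NDM-1 measured as 485 nm absorbance at plateau; series mostly up to about 38 µM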
# Procedure, shortened: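 Enzyme 2 nM final, 50 mM HEPES pH 7.0, 1 uM ZnSO4, 0.01% Tween20; cpds in DMSO, preincub w/ enzyme; + nitrocefin (50 uM stock); A485 at plateau; no-enzyme column as blank.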
# [16] = biological target: Luciferin 4-monooxygenase (Photinus pyralis) (UniProt P08659); assay: Primary firefly luciferase (FLuc) qHTS assay for identification of artifact compounds. (AID 1845220); further: nearly all actives have a fitted effect of over 60% in size
# Procedure, shortened: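 Reaction readout was CCD-imaged luminescence, taken 5 min after adding 10 nM purified firefly enzyme to compound-treated wells holding 10 uM luciferin and ATP in pH 7.6 buffer.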
# [17] = system: Nanoluciferase (engineered Oplophorus gracilirostris luciferase); assay: Primary Nanoluciferase (NLuc) qHTS assay for identification of artifact compounds. (AID 1845222);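 further: NLuc secreted into diluted conditioned medium of S16 cells; series mostly up to about 54 µM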
# Procedure, shortened: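 Concentration-response data were obtained by luminescence after 5 min with Nano-Glo substrate at 1:100. The enzyme was diluted S16 NLuc-expressing cell medium, preincubated with compound for 15 min at RT. Curves were fitted with a 4-parameter Hill model.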
# [18] = biological target: Nuclear receptor subfamily 1 group I member 2 (Homo sapiens) (UniProt O75469); assay: Dual reporter qHTS for antagonist of Pregnane X Receptor (hPXR) against the NCATS DSHEA and TCM libraries: Luminescence Readout (AID 1920060);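 further: HepG2 cells carrying hPXR luciferase reporter stimulated with rifampicin at 2 µM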
# Procedure, shortened: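 HepG2 hPXR-Luc, 2000 cells/well, charcoal-stripped FBS medium; 5 h attach; RIF 2 uM final; 24 h 37C/5% CO2; CellTiter-Fluor 1 h, fluor 405/540; ONE-Glo 30 min RT, lum.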
# Phospholipid hydroperoxide glutathione peroxidase GPX4 (Homo sapiens), sequence (P36969 whole entry, looked up): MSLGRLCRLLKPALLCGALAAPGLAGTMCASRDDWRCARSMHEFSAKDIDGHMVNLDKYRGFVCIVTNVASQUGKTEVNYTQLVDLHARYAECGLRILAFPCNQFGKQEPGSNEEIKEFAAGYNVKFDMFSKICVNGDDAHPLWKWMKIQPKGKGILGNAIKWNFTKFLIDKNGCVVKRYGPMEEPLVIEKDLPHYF
# Glutathione peroxidase 1 (Homo sapiens), sequence (P07203 whole entry, looked up): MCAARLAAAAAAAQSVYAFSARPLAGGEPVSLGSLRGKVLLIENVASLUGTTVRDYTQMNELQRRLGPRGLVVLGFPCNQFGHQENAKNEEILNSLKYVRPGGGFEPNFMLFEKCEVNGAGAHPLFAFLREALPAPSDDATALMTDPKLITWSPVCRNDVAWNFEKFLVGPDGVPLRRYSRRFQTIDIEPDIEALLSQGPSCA
# Cytochrome P450 2C19 (Homo sapiens), sequence (P33261 whole entry, looked up): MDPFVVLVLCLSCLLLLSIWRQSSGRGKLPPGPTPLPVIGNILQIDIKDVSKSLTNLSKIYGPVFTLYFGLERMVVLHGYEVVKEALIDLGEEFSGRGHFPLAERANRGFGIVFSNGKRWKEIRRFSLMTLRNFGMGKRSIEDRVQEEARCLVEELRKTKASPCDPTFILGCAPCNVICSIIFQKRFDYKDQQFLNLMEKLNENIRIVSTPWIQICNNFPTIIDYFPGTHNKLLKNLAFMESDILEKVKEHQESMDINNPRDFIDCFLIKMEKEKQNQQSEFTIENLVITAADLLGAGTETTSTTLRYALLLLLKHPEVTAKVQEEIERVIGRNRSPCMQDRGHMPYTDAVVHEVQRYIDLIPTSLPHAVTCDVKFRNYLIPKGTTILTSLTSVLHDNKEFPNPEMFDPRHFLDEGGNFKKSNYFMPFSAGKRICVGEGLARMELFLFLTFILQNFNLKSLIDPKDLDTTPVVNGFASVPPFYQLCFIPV
# Cytochrome P450 2C9 (Homo sapiens), sequence (P11712 whole entry, looked up): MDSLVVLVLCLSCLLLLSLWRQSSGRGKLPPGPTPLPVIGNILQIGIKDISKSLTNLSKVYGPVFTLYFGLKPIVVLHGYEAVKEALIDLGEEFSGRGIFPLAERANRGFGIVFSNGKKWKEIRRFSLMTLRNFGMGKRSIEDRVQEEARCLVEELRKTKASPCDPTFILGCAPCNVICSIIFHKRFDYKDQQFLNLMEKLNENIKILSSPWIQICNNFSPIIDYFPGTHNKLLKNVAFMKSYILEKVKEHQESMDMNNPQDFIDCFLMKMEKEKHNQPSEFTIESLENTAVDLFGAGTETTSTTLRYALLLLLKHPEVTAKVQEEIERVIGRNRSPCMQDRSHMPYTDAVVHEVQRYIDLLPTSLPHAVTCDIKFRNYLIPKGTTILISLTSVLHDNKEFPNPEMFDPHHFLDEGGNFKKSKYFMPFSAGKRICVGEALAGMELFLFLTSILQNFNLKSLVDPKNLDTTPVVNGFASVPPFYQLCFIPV
# Cytochrome P450 1A2 (Homo sapiens), sequence (P05177 whole entry, looked up): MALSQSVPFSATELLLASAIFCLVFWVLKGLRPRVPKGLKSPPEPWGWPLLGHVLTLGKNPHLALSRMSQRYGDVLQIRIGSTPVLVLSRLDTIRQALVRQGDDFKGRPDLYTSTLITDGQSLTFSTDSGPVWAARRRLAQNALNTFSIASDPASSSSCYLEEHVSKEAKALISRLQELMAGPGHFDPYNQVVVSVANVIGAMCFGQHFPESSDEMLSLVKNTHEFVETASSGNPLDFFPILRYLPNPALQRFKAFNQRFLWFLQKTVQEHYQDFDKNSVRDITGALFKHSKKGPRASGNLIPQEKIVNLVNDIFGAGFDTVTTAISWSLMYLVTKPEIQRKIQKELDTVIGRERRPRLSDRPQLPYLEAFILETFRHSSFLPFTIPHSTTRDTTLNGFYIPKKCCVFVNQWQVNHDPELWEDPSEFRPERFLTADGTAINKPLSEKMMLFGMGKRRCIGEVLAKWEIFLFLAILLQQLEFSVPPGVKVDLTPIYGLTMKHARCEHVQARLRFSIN
# Nuclear receptor subfamily 1 group I member 2 (Homo sapiens), sequence (O75469 whole entry, looked up): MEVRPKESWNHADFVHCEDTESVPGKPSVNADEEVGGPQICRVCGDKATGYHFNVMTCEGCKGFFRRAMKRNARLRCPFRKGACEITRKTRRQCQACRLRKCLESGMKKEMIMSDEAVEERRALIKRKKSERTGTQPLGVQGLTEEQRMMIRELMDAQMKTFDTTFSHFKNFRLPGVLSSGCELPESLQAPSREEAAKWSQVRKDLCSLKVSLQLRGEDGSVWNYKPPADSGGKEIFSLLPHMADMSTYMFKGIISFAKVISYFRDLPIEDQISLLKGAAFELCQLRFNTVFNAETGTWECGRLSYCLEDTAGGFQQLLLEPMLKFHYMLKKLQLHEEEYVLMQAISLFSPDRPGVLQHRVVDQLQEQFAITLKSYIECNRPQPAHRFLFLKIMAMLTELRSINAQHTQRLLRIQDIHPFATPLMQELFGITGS
# Cytochrome P450 3A4 (Homo sapiens), sequence (P08684 whole entry, looked up): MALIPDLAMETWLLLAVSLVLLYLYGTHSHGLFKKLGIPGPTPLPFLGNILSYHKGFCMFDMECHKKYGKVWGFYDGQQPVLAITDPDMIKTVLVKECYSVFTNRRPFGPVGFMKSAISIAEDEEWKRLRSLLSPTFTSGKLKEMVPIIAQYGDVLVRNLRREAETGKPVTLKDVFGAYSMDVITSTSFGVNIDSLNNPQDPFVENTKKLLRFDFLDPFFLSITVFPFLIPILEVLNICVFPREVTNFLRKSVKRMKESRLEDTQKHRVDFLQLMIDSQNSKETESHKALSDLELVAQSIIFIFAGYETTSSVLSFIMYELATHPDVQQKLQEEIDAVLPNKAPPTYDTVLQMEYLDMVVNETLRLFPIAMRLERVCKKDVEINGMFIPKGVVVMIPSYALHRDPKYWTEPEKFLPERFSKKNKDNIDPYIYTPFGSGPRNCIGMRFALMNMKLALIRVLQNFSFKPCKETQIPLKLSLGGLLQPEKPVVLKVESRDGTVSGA
# Cytochrome P450 2D6 (Homo sapiens), sequence (P10635 whole entry, looked up): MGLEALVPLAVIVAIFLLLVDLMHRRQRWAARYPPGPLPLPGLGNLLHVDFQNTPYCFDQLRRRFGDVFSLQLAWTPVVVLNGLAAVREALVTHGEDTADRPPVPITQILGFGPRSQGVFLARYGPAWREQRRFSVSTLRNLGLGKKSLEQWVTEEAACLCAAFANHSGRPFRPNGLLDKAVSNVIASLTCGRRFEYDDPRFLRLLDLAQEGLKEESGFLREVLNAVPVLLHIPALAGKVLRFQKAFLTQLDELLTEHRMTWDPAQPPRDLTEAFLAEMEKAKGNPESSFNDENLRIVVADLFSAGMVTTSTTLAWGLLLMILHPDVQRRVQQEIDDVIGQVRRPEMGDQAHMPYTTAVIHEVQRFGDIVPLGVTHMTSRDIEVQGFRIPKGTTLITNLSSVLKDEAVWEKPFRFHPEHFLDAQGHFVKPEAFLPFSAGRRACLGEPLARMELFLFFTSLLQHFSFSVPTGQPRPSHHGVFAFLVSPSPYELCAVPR
# Metallo-beta-lactamase type 2 (Klebsiella pneumoniae), sequence (C7C422 whole entry, looked up): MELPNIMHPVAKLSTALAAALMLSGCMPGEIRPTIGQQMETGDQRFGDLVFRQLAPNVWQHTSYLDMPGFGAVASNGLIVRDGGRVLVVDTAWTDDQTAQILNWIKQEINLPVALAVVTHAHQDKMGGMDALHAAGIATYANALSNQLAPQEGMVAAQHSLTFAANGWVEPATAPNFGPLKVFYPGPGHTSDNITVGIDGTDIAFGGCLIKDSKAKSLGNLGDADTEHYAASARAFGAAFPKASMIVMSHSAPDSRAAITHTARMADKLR
# Nuclear receptor subfamily 1 group I member 3 (Homo sapiens), sequence (Q14994 whole entry, looked up): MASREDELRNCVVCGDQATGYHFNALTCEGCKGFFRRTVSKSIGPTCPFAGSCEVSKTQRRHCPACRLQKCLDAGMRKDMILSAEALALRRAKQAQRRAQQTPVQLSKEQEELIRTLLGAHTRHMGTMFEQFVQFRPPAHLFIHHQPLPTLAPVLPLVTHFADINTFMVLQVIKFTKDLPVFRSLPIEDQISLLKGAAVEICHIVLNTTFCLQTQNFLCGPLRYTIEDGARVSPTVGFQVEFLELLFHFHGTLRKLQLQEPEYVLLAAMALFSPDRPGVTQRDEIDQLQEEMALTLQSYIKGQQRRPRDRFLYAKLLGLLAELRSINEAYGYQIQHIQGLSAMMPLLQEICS
smiles,measurement,setting,value
O=C(O)CC(O)(CC(=O)O)C(=O)O,outcome,[1],inactive
same,outcome,[2],inactive
same,outcome,[3],inactive
same,Potency,[4],inactive
same,Potency,[5],inactive
same,outcome,[6],inactive
same,outcome,[7],inactive
same,Potency,[8],inactive
same,Potency,[9],inactive
same,outcome,[10],inactive
same,Potency,[11],inactive
same,max response,[12],-0.506% (inactive)
same,outcome,[13],inactive
same,outcome,[14],inactive
Cc1ccc(/C(=C\CN2CCCC2)c2cccc(/C=C/C(=O)O)n2)cc1,Potency,[4],inactive
Cc1cc(Nc2ccccc2C(=O)O)ccc1Cl,Potency,[4],inactive
CCC(C)(C)OC(=O)N[C@@H](Cc1c[nH]c2ccccc12)C(=O)N[C@@H](CCSC)C(=O)N[C@@H](CC(=O)O)C(=O)N[C@@H](Cc1ccccc1)C(N)=O,Potency,[4],inactive
CC(CC(c1ccccc1)c1ccccc1)NC(C)(C)C (centres undefined),Potency,[4],inactive
same,Potency,[5],inactive
NCCCC[C@H](NC(=O)[C@@H]1CCCN1C(=O)[C@@H]1CSSC[C@H](N)C(=O)N[C@@H](Cc2ccccc2)C(=O)N[C@@H](Cc2ccccc2)C(=O)N[C@@H](CCC(N)=O)C(=O)N[C@@H](CC(N)=O)C(=O)N1)C(=O)NCC(N)=O,Potency,[4],inactive
NCCCC(=O)O,outcome,[15],inactive
same,Potency,[4],inactive
same,Potency,[5],inactive
O=C(Cn1cnnn1)N[C@@H]1C(=O)N2C(C(=O)O)=C(CSc3nncs3)CS[C@H]12,Potency,[4],18 µM (active)
same,Potency,[5],inactive
CCCC(=O)O[C@]1(C(=O)COC(=O)CC)[C@@H](C)C[C@H]2[C@@H]3CCC4=CC(=O)C=C[C@]4(C)[C@@]3(F)[C@@H](O)C[C@@]21C,Potency,[4],inactive
O=S(O)CNc1ccc(S(=O)(=O)c2ccc(NCS(=O)O)cc2)cc1,Potency,[4],inactive
same,Potency,[5],inactive
N#Cc1ccnc(Nc2cc(C3CCN(C4COC4)CC3)cc(N3CCC(F)(F)C3)n2)c1,Potency,[4],inactive
O=C1C(c2[nH]c3ccc(S(=O)(=O)O)cc3c2O)=Nc2ccc(S(=O)(=O)O)cc21,Potency,[4],inactive
same,Potency,[5],inactive
Cc1cc(-n2c(=O)[nH]c(=O)n(C)c2=O)ccc1Oc1ccc(S(=O)(=O)C(F)(F)F)cc1,Potency,[4],inactive
C/C(=C(/CCO)SSCC1CCCO1)N(C=O)Cc1cnc(C)nc1N (centres undefined),Potency,[4],inactive
same,Potency,[5],inactive
CC(=O)C1=C(O)C=C2Oc3c(C(C)=O)c(O)c(C)c(O)c3[C@]2(C)C1=O,outcome,[2],inactive
same,outcome,[3],inactive
same,Potency,[4],inactive
same,Potency,[5],inactive
same,Potency,[16],inactive
same,Potency,[17],inactive
same,Potency,[8],4.47 µM (active)
same,Potency,[9],3.98 µM (active)
same,outcome,[10],inactive
same,Potency,[11],7.94 µM (active)
same,max response,[12],-5.05% (inactive)
same,outcome,[13],inactive
same,outcome,[18],inactive
O=S(=O)(O)Oc1ccc(C(c2ccc(OS(=O)(=O)O)cc2)c2ccccn2)cc1,Potency,[4],inactive
same,Potency,[5],inactive
C=CCNC1=C2C[C@@H](C)C[C@H](OC)[C@H](O)[C@@H](C)/C=C(\C)[C@H](OC(N)=O)[C@@H](OC)/C=C\C=C(/C)C(=O)NC(=CC1=O)C2=O,Potency,[4],inactive
COC(=O)Nc1cc(Nc2cc(NC3CC3)c3ncc(C#N)n3n2)c(Cl)c(N2CCN(C)CC2)c1,Potency,[4],inactive
same,Potency,[5],inactive
C[C@H]1C[C@@H]2[C@H]([C@@H](O)C[C@@]3(C)[C@H]2CC[C@]3(O)C(=O)COC(=O)CCC(=O)O)[C@@]2(C)C=CC(=O)C=C12,Potency,[4],inactive
same,Potency,[5],inactive
CCCN(CC)C(CC)C(=O)Nc1c(C)cccc1C (centres undefined),Potency,[4],inactive
same,Potency,[5],inactive
CCCOc1ccc2nc(NC(=O)OC)sc2c1,Potency,[4],inactive
same,Potency,[5],inactive
O=[N+]([O-])c1ccc(Oc2ccc(N=C=S)cc2)cc1,Potency,[4],inactive
Cn1nnnc1SCC1=C(C(=O)O)N2C(=O)[C@@H](NC(=O)[C@H](OC=O)c3ccccc3)[C@H]2SC1,Potency,[4],9.04 µM (active)
C[C@@H]1COCCN1c1cc(=O)n2c(n1)N(Cc1cncc(Cl)c1)[C@H](C(F)(F)F)CC2,Potency,[4],inactive
same,Potency,[5],inactive
COc1cc2[nH]c(C)c(CCN3CCN(c4ccccc4)CC3)c2cc1OC,Potency,[4],inactive
CCCCCCCCCC(=O)O,outcome,[2],inactive
same,outcome,[3],inactive
same,Potency,[4],inactive
same,Potency,[5],inactive
same,outcome,[6],inactive
same,outcome,[7],inactive
same,Potency,[8],inactive
same,Potency,[9],inactive
same,outcome,[10],inactive
same,Potency,[11],inactive
same,max response,[12],-0.481% (inactive)
same,outcome,[13],inactive
same,outcome,[14],inactive
same,outcome,[18],inactive
CC#CCC(C)[C@H](O)/C=C/[C@@H]1[C@H]2C/C(=C/CCCC(=O)O)C[C@H]2C[C@H]1O (some centres undefined),Potency,[4],inactive
same,Potency,[5],inactive
